Source: PubChem BioAssay (National Center for Advancing Translational Sciences (NCATS))
A selection: hits, their analogues and other compounds. The true share with any hit is near 0.64%.
BLM helicase inh = Bloom syndrome helicase (human) inhibition; P54132; actives 0.2% (n = 350,000); Potency, µM (highest dose often 56.1 µM), inactives show at the highest dose activity change, negative = inhibition, most hits filed as inhibitors; recombinant BLM DNA unwinding, fluorescence dequenching;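 also: plate controls were vehicle for no effect and no enzyme for full effect; nearly all actives have a fitted effect of over 35% in size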
TR SRC2 fluor cs = Texas Red fluorescence interference in TRb-SRC2 counter-screen; TRb/SRC2 Texas Red total fluorescence interference; Potency, µM (series often up to 106 µM), for the others: at the highest dose fluorescence change, negative = quenching; actives 0.29% (n = 280,000); AID 1479; active = well fitted curve in either direction with a large enough effect; inconclusive = small, poorly fitted or top-dose-only effect
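Human TRb ligand-binding domain at 0.6 uM with 20 nM Texas Red SRC2 peptide in Tris buffer containing 1 uM T3 and 5% DMSO, incubated with compound 5 h at ambient temperature. Total fluorescence (555/632 nm) calculated as parallel + 2 × perpendicular.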
RECQ1 inh-1 = inhibitors of human RECQ1 DNA helicase. Potency, µM (highest dose often 57.3 µM), without a hit: at the highest dose activity, negative = inhibition, usual class: inhibitors. RECQ1 DNA unwinding, red fluorescence kinetic read. P46063. actives 0.54% (n = 240,000);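 also: plate controls were vehicle for no effect and no enzyme for full effect; nearly all actives have a fitted effect of over 30% in size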
Target sequence (P46063 whole entry, looked up): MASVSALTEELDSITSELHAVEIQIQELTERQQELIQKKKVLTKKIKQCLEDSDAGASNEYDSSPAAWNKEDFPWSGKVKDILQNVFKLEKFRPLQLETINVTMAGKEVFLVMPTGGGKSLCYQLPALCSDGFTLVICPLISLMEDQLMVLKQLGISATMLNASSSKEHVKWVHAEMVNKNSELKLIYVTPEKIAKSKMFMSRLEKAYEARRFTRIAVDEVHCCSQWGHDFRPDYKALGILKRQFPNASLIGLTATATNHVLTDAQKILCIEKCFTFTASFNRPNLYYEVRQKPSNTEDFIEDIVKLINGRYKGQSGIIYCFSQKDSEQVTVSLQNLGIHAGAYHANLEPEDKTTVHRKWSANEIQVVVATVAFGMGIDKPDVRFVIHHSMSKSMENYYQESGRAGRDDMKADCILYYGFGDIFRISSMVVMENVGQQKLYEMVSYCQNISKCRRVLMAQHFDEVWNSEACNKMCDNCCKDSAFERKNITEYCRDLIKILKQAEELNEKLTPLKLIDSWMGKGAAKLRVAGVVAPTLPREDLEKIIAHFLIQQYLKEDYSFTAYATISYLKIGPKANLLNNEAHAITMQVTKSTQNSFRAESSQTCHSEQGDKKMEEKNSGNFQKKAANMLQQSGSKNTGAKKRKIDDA
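50 nM RECQ1T1 preincubated 15 min with compound in Tris pH 8.0 buffer with MgCl2, DTT, Tween-20 and 2.5 ug/ml poly(dI-dC); started with 200 nM TAMRA/BHQ-2 forked duplex and 2 mM ATP. Unwinding read as fluorescence (525/598 nm), two reads 2 h apart.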
TRb-SRC2 inh = disrupts binding of human TR beta to SRC2. P10828. TRbeta-SRC2 peptide binding, fluorescence polarization; receptor liganded with 1 µM T3. Potency, µM (highest dose often 106 µM), inactives show at the highest dose activity change, negative = inhibition, hits mostly inhibitors. actives 0.065% (n = 280,000);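 also: plate controls were bound peptide for no effect and peptide without receptor for full effect; nearly all actives have a fitted effect of over 50% in size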
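Binding of a 20-amino-acid Texas Red SRC2 peptide (20 nM) to TRb ligand-binding domain (0.6 uM) with agonist T3 at 1 uM was followed by fluorescence polarization after a 5 hr room-temperature incubation.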
RECQ1 conf = confirmation of human RECQ1 helicase inhibitors; shares compounds with RECQ1 inh-1; RECQ1 helicase DNA unwinding, fluorescence; Potency, µM (doses to about 229 µM), for the others: at the top dose activity change, negative = inhibition, usual class: inhibitors; actives 28% (n = 610); AID 2708; also: nearly all actives have a fitted effect of over 45% in size
RECQ1 ADP FP = ADP displacement flagged in RECQ1 inhibitor counter-screen. shares compounds with RECQ1 inh-1. ADP fluorescence polarization displacement counterscreen. actives 27% (n = 530). Potency, µM (highest dose often 228 µM), without a hit: at the highest dose activity change, negative = inhibition, usual class: inhibitors; also: nearly all actives have a fitted effect of over 45% in size
RECQ1 inh-2 = RECQ1 helicase inhibition confirmed, round 2 | shares compounds with RECQ1 inh-1 | recombinant RECQ1 DNA unwinding, red fluorescence | Potency, µM (top dose mostly 119 µM), without a hit: at the top dose activity, negative = inhibition, hits mostly inhibitors | actives 15% (n = 1,100); also: nearly all actives have a fitted effect of over 50% in size
* marks the source's active call; other numbers are inactive results; i = inactive; ? = inconclusive; nt = not tested or not shown; + = active, no number; ! = a repeat was not active; [ ] = dose if it differs, or a comment. Unless noted, calls follow the shape of the dose curve; as a rule, active = well fitted curve in the direction sought with a large enough effect; inconclusive = small, poorly fitted or top-dose-only effect, or another doubt; inactive = no such curve, though single readings can be large; an effect the other way counts as inactive or inconclusive. Unless noted, % is scaled to controls: 0 for no effect and ±100 for the full control effect; potency is read from the fitted curve at half-maximal effect.

SMILES	BLM helicase inh	TR SRC2 fluor cs	RECQ1 inh-1	TRb-SRC2 inh	RECQ1 inh-2	others
CCCCC1=CC2=CC(=O)C(C)(OC(=O)CC)C(=O)C2=CN1Cc1ccco1 (centres undefined)	-6%[12.4 µM]	0%[11.2 µM]	?	3%[11.2 µM]	-11%
O=c1c2c(-c3ccco3)csc2nc(SCc2cn3cccnc3n2)n1-c1ccccc1	-11%	-6%	13µM*	13%	-22%
COC(=O)c1c(NC(=O)Cc2cccs2)sc2c1CCCC2	-25%	-6%	28µM*	2%	?
C/C=C\C1=C(CO)[C@H](O)[C@H]2O[C@H]2[C@H]1O	3%[12.4 µM]	-1%[11.2 µM]	i[11.5 µM]	-7%[11.2 µM]	nt
CCOc1cc(CN2CCN(S(=O)(=O)c3ccc(C)cc3)CC2)ccc1OC	-2%	-1%	nt	5%	nt
O=C(O)CN(CC(=O)O)Cc1cc2c(-c3ccccc3C(=O)O)c3cc(CN(CC(=O)O)CC(=O)O)c(=O)cc-3oc2cc1O	16µM*	40µM*[fluorescent]	28µM*	6.3µM*	nt	RECQ1 conf=112µM*;RECQ1 ADP FP=0.14µM*
CCc1ccc(NC(=O)CSc2nc3ccsc3c(=O)n2CCCCCC(=O)O)cc1	2%	-2%	i	4%	nt	RECQ1 conf=10%;RECQ1 ADP FP=7%
C=C1CCC2C(C)(CO)C(O)CCC2(C)C1C/C=C1\C(=O)OCC1O (centres undefined)	0%	-1%	-1%	-5%	nt
O=C(O)c1c2c(nc3ccccc13)/C(=C/c1ccc(O)cc1)CC2	-9%	-4%	28µM*	-1%	?
Cc1ccc(OCC(O)CNC(=O)c2ccccc2C(=O)O)cc1 (centres undefined)	-2%	-3%	-2%	1%	nt	RECQ1 conf=4%;RECQ1 ADP FP=-3%
CCC(C)NC(=O)c1ccccc1NC(=O)c1ccc(CSc2ccc(C)cc2)cc1 (centres undefined)	-4%	3%	5µM*	-8%	-16%	RECQ1 conf=-8%[114 µM];RECQ1 ADP FP=5%[91.9 µM]
COc1cc(OC)cc(-c2nnc3n2N=C(c2c(OC)cccc2OC)CS3)c1	0%	-1%	-9%	-7%	nt
C/C(=N\NC(=O)c1ccncc1)c1cc2ccccc2oc1=O	1%	-6%	-4%	9%	nt
Cc1ccc(/C=C2\SC(=S)N(c3cccnc3)C2=O)o1	-14%	-9%	?	6%	nt
CCOC(=O)CNC(=O)N1CCc2cc(S(=O)(=O)N3CCC(C)CC3)ccc21	-1%	-1%	nt	-3%	nt
CC(C)(C)[C@@H]1C=C(C(=O)NCc2ccccc2)O[C@H](OCc2ccc(CO)cc2)C1	-5%	0%	?	5%	nt	RECQ1 conf=6%[114 µM];RECQ1 ADP FP=?
Cc1c(Cl)cnc(NC(=O)COC(=O)c2ccc([N+](=O)[O-])s2)c1Cl	-27%	3%	28µM*	-12%	10µM*
COc1ccc(OC)c(CNC(=O)C2CCN(c3ncnc4c3nc3n4CCCCC3)CC2)c1	0%	9%	nt	1%	nt
CC(C)=C1C(=O)NN(c2ccc(C)c(Cl)c2)C1=O	-5%	-9%	?	0%	-3%
COc1ccc(Cl)cc1NC(=O)CCn1nc(C)cc1C	-9%	0%	nt	-4%	nt
COc1ccc(-c2oc3ncn4nc(-c5ccccc5Cl)nc4c3c2-c2ccc(OC)cc2)cc1	-3%	?	nt	-6%	nt
Cc1cccc(NC(=O)CSc2nc3c(oc4ccccc43)c(=O)n2-c2ccccc2)c1C	-6%	-14%	nt	-2%	nt
CCc1ccc(NC(=O)C(NS(=O)(=O)c2cccs2)C(C)C)cc1 (centres undefined)	-5%	-5%	nt	3%	nt
CCCCC/C=C/C=C1/C(=O)C=C[C@@H]1C/C=C\CCCC(=O)O	70%	1%	35µM*!	1%	?
Cc1c(Cl)cccc1NC(=O)c1cc2sccc2n1Cc1ccc(F)cc1	-3%	-1%	nt	-6%	nt
SMILES	BLM helicase inh	TR SRC2 fluor cs	RECQ1 inh-1	TRb-SRC2 inh	RECQ1 inh-2	others
OCCOCCOCCOCCOCCO	nt	0%[201 µM]	nt	4%[201 µM]	nt
CCN(CC)CC(=O)Nc1cccc2c1C(=O)c1ccccc1C2=O	-1%	0%	-3%	1%	nt
CC(C)CC(=O)Nc1ccc(C(=O)Cn2nc(C(=O)O)c3ccccc3c2=O)cc1	-4%	-9%	1%	-8%	nt	RECQ1 conf=5%;RECQ1 ADP FP=20%
CCC(/C=C1\Sc2ccc(OC)cc2N1CCO)=C\c1sc2ccc(OC)cc2[n+]1CCO	?	50µM*[fluorescent]	13µM*	?	45µM*
CC(C)(Oc1ccc(Cl)cc1)C(=O)NC1=NN(c2ccccc2)C(=O)C1	-6%	-22%	?	8%	-20%
O=C(CCc1ccccc1)NC(=S)Nc1cc(C(F)(F)F)ccc1N1CCOCC1	-11%	1%	?	-5%	-9%
Cc1cc(/C=C2\SC(=S)NC2=O)c(C)n1-c1cccc(O)c1	-27%	-6%	-23%	-4%	nt
COc1ccc2c(C(=O)CN3CCN(c4ccccc4)CC3)c[nH]c2c1	-2%	-4%	?	0%	-18%
CCn1c2c(c(=O)n3ncc(C(=O)N4CCN(c5ccc(Cl)cc5)CC4)c13)CN(Cc1ccc(OC)cc1)CC2	-14%	2%	nt	9%	nt
Cc1ccccc1NC(=O)C1CCN(S(=O)(=O)c2c(C)noc2/C=C/c2ccco2)CC1	-5%	0%	nt	3%	nt
CCC/C=C/C(C)O (centres undefined)	3%	-2%	-4%	-6%	nt
COc1cccc(CNC(=O)CSc2nc(=O)[nH]c3c2CCCC3)c1	3%	-1%	nt	6%	nt
O=C(O)c1cccc(-n2cccc2C=C2C(=O)c3ccccc3C2=O)c1	-5%	-10%	-18%	6%	nt
CCCC(=O)Nc1nc2c(ncn2[C@@H]2O[C@H]3COP(=O)(O)O[C@@H]3[C@@H]2OC(=O)CCC)c(=O)[nH]1	3%	-10%	5%	2%	nt
Cc1nn(-c2cccc(Cl)c2)c2nc(-c3ccco3)cc(C(=O)O)c12	5%	-4%	-26%	0%	nt
CN1/C(=C\C=O)C(C)(C)c2ccccc21	4%	-4%	-7%	4%	nt
CC(NC(=O)Nc1ccc(O)cc1)(C(F)(F)F)C(F)(F)F	-24%	3%	?	35µM*	15%
CCCn1c(CCC(=O)O)nc2cc(S(=O)(=O)N3CCCC3)ccc21	-6%	?	-5%	12%	nt	RECQ1 conf=112µM*;RECQ1 ADP FP=?
CCC1CN(C(=O)N2CCC(C(=O)NCc3ccc(OC)cc3OC)CC2)c2cc(C)ccc2O1 (centres undefined)	-12%	-2%	nt	-3%	nt
